Compound activity deposited in PubChem BioAssay by National Center for Advancing Translational Sciences (NCATS).
JMJD2E inh – qHTS Assay for Inhibitors of Human Jumonji Domain Containing 2E (JMJD2E). Lysine-specific demethylase 4E (Homo sapiens), B2RXH2. JMJD2E catalytic domain, FDH-coupled NADH fluorescence (FDH is formaldehyde dehydrogenase). Potency, µM (doses to about 57.1 µM), for inactives: at the top dose activity change, negative = inhibition, usual class: inhibitors. 230,000 tested, 1.6% active; active = well fitted inhibition curve with a large enough effect, not every such curve was filed as active; inconclusive = small, poorly fitted or top-dose-only effect, or another doubt; inactive = no such curve, though single readings can be large or run the other way;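 also: 0% = wells with enzyme and -100% = buffer wells without enzyme; nearly all actives have a fitted effect of over 50% in size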
Target sequence (B2RXH2 1-337 limits assumed): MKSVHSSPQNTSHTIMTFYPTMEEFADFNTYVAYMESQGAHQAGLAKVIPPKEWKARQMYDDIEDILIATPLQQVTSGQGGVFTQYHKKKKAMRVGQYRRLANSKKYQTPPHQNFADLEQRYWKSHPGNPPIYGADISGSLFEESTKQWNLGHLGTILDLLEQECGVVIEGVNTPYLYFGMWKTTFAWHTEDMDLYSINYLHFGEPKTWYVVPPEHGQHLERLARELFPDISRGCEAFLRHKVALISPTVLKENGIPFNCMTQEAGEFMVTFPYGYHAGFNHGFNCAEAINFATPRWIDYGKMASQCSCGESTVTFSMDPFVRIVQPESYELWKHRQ
Tau fibril FP – qHTS for Inhibitors of Tau Fibril Formation, Fluorescence Polarization; Microtubule-associated protein tau (Homo sapiens), P10636; 280,000 tested, 0.39% active; Potency, µM (highest dose often 57.7 µM), inactives show at the highest dose activity, negative = inhibition, usual class: inhibitors; K18 P301L tau heparin fibrillization, Alexa594 FP, 6 h; also: nearly all actives have a fitted effect of over 55% in size
Target sequence (P10636 561-689 P618L limits assumed): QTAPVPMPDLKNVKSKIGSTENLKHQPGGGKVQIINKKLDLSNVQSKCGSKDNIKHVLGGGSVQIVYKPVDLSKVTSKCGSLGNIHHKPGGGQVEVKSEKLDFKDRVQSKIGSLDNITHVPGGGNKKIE
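Human tau K18 […] P301L fragment, 15 uM unlabeled plus 0.24 uM Alexa 594-labeled tau (final), with compound and 20 uM heparin in 100 mM sodium acetate pH 7; 6 hr at 37 C, then Alexa 594 FP read.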
TRb SRC2 PPI – qHTS for Inhibitors of the Interaction of Thyroid Hormone Receptor and Steroid Receptor Coregulator 2 | Thyroid hormone receptor beta (Homo sapiens), P10828 | TRbeta-SRC2 peptide binding, fluorescence polarization; receptor liganded with 1 µM T3 | Potency, µM (series often up to 106 µM), without a hit: at the highest dose activity change, negative = inhibition, actives largely listed as inhibitors | 280,000 tested, 0.065% active | AID 1469, 2008;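 also: plate controls were bound peptide for no effect and peptide without receptor for full effect; nearly all actives have a fitted effect of over 50% in size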
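Quantitative HTS by FP: 0.6 uM TRb LBD, 20 nM labeled SRC2 20-mer, 1 uM T3, 5% DMSO; 5 hr ambient incubation; % activity per concentration and potencies from concentration series.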
Tau fluor cs – Counterscreen qHTS for Inhibitors of Tau Fibril Formation, Fluorescence Polarization; 280,000 tested, 0.93% active; Potency, µM (titrated, usually from 57.7 µM), without a hit: at the highest dose activity change, negative = decrease; tau K18 P301L Alexa594 fluorescence, heparin fibrillization; also: nearly all actives have a fitted effect of over 55% in size
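Human K18 P301L tau (15 uM unlabeled plus 0.24 uM Alexa 594-labeled, final) in 100 mM sodium acetate pH 7 was mixed with compound and 20 uM heparin and incubated 6 hr at 37 C.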
TexasRed fluor – Total Fluorescence Counterscreen for Inhibitors of the Interaction of Thyroid Hormone Receptor and Steroid Receptor Coregulator 2. TRb/SRC2 Texas Red total fluorescence interference. 280,000 tested, 0.29% active. AID 1479, 2009. Potency, µM (titrated, usually from 106 µM), for the others: at the top dose fluorescence change, negative = quenching; active = well fitted curve in either direction with a large enough effect; inconclusive = small, poorly fitted or top-dose-only effect
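Human TRb ligand-binding domain at 0.6 uM with 20 nM Texas Red SRC2 peptide in Tris buffer containing 1 uM T3 and 5% DMSO, incubated with compound 5 h at ambient temperature. Total fluorescence (555/632 nm) calculated as parallel + 2 × perpendicular.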
Tau ThT inhib – qHTS for Inhibitors of Tau Fibril Formation, Thioflavin T Binding; recombinant tau K18 P301L (four-repeat tau fragment), heparin-induced fibrillization, ThT fluorescence; AID 1460, 2008; Microtubule-associated protein tau (Homo sapiens), P10636; Potency, µM (doses to about 57.4 µM), for the others: top-dose activity, negative = inhibition, hits mostly inhibitors; 270,000 tested, 2.1% active; also: nearly all actives have a fitted effect of over 55% in size
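Heparin-induced fibrillization of the P301L-mutant K18 repeat-domain fragment of human tau was followed by ThT binding in quantitative high-throughput format.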
The depositor's hits bear a star; ? = inconclusive; · = not tested or not shown; [ ] = remark or other dose. An excerpt weighted towards active compounds, which were near 3.5% of everything screened. Unless noted, calls follow the shape of the dose curve; as a rule, active = well fitted curve in the direction sought with a large enough effect; inconclusive = small, poorly fitted or top-dose-only effect, or another doubt; inactive = no such curve, though single readings can be large; an effect the other way counts as inactive or inconclusive. Unless noted, % is scaled to controls: 0 for no effect and ±100 for the full control effect; potency is read from the fitted curve at half-maximal effect.

SMILES	JMJD2E inh	Tau fibril FP	TRb SRC2 PPI	Tau fluor cs	TexasRed fluor	Tau ThT inhib
Cc1ccc(CNS(=O)(=O)c2cc3[nH]c(=O)c(=O)[nH]c3cc2C)cc1	·	-2%	10%	2%	8%	-1%
COc1ccc(C(=O)c2oc3ccc(OC)cc3c2N)cc1	?	8%	4%	14µM*[quencher]	-5%	11µM*
Cc1ccc(C)c(C(=O)CSc2nnc(C)s2)c1	7%	-1%	8%	-6%	-9%	-4%
Cc1cc2c(cc1C)N(C(=O)CSc1nncn1C)C(C)(C)c1ssc(=S)c1-2	-8%	4%	-6%	-22%	-9%	20µM*
CCOC(=O)c1cc(-c2ccccc2)n(CC(=O)NC(C)c2ccccc2)c1C (configuration not stated)	·	-5%	0%	-7%	0%	-9%
Cc1ccccc1Oc1cc(NC(=O)Cn2cnc([N+](=O)[O-])c2)cc([N+](=O)[O-])c1	-3%	?	5%	13µM*[quencher]	-4%	?
CSc1nc2ccc(NS(=O)(=O)c3ccc(Cl)s3)cc2s1	-16%	-10%	4%	?	-1%	?
COc1ccc(O)c(/C=N/Nc2nc3ccccc3[nH]2)c1	-13%	7%	7%	?	-4%	14µM*
Cc1nc2ccccc2c(=O)n1/N=C/c1ccc(O)cc1O	?	5%	6%	-1%	0%	-7%
C=CCOC(=O)C1=C(C)NC(SCC(=O)Nc2nccs2)=C(C#N)C1c1ccc(Cl)cc1 (configuration not stated)	?	?	-15%	10µM*[quencher]	1%	-17%
Cn1cnnc1Sc1ccc(/C=C/C(=O)c2ccc(O)cc2)cc1[N+](=O)[O-]	1%	2%	-12%	?	-8%	14µM*
CC(=O)NNc1cc(N2CCOCC2)nc(N2CCOCC2)n1	?	-4%	28µM*	-1%	32µM*[fluorescent]	-7%
COc1ccc(S(=O)(=O)N(C)CC(=O)N2CCN(C)CC2)cc1C	-2%	-1%	-13%	3%	0%	4%
O=C(Nc1cc(SCC(O)CO)cc([N+](=O)[O-])c1)c1ccc(-n2cnnn2)cc1 (configuration not stated)	1%	-6%	12%	?	?	?
O=C(Nc1ccc2c(c1)OCO2)[C@@H]1[C@@H]2C(=O)N(C3CCCCC3)C(=O)[C@@H]2C2c3ccccc3C=CN21 (some centres not stated)	?	-14%	2%	?	-3%	?
C(=N\Nc1nc2ccccc2[nH]1)/c1ccc2c(c1)OCO2	3%	13%	-1%	?	-7%	7.9µM*
CC(=O)OC1CC(OC(C)=O)[C@]2(C)C(CC(O)[C@]3(C)C2CC[C@@]2(C)C(c4ccoc4)OC(=O)C4O[C@]432)C1(C)C (some centres not stated)	1%	3%	-2%	-17%	-2%	-20%
CCC(C)NC(=O)Cn1cccc1C(=O)c1ccccc1 (configuration not stated)	-1%	7%	-22%	1%	-1%	5%
COc1ccc(-c2ccc(NS(=O)(=O)c3ccc(F)c(C(F)(F)F)c3)cc2)nn1	·	-3%	-4%	-26%	224µM*[quencher]	-5%
Cc1nc(CN2CCC(c3ccccc3)CC2)cc(=O)[nH]1	12%	1%	4%	6%	7%	2%
O=C(Nc1cccc([N+](=O)[O-])c1)C1C2CC/C=C\CCC21 (configuration not stated)	7%	0%	3%	-16%	2%	-4%
Cc1cc2nc3ccc(=[N+](C)C)cc-3sc2cc1N	14µM*	8.9µM*	7.9µM*	?	45µM*[fluorescent]	1.1µM*
Nc1nnnn1CC(=O)N/N=C/c1cc([N+](=O)[O-])ccc1O	7.9µM*	1%	-9%	-4%	0%	-15%
Oc1ccccc1N1CCN(C(=S)NCCc2ccccc2)CC1	-22%	10%	3%	-26%	1%	?
